57 molecules from ChEMBL document CHEMBL4513216, “Probing the Open Global Health Chemical Diversity Library for Multistage-Active Starting Points for Next-Generation Antimalarials” (ACS Infect Dis, 2020) can be followed below.

The campaign covered roughly 69,000 compounds. About 8,600 (12%) showed an effect of 50% or more. What follows is part of a selection rich in strong results, with near analogues and random picks from the rest.

The test relates to Plasmodium berghei. The test is described as follows: Screen against P. berghei liver stage (PbLuc), transformed with Luciferase, at 10uM. The class given is functional, HepG2. The conditions noted are these: tested at 10 uM.
Take `CNS(=O)(=O)CC(=O)N1CC2(CCCC2)c2c(F)cccc21`: the INHIBITION was determined as -17.2%.

In the case of `C[C@@H]1CN(C(=O)CCN2CCCC2)CC[C@@]1(O)C1CCC1`, the INHIBITION is 27.9%.

Take `COc1ccc(-n2nnc(C(=O)NC(C)C)c2C2CC2)cc1`: the INHIBITION amounted to 40.1%.

As for `O=C(N1CCCC1)N1CCCC(c2nccn2Cc2ccncc2)C1` (configuration not stated), the INHIBITION was -14.6%.

Consider `CCN(CC)C(=O)c1nc2c(s1)CCN(Cc1cccc(OC)c1)CC2`, for which the INHIBITION is reported as 66.8%.

As to `Nc1nc2c(c(NCC(c3cccnc3)N3CCOCC3)n1)CCNC2` (configuration not stated), the INHIBITION is reported as 23.1%.

For `CS(=O)(=O)NC1CC2(CCN(CCF)CC2)Oc2ccccc21` (configuration not stated), the INHIBITION is listed as 12.5%.

On to `CC(=O)N1CCC(c2nc3ccc(NC4CCC4)cn3n2)CC1`, for which the INHIBITION came out at 9.51%.

Turning to `COc1ccc(OC2CCN(C(=O)c3ccc(C(C)=O)s3)CC2)cc1`, the INHIBITION is 71.5%.

On to `CCS(=O)(=O)NCC(=O)N1CC2(CCCC2)c2c(F)cccc21`, for which the INHIBITION is listed as 62.4%.

Regarding `O=C(c1ccc(=O)[nH]n1)N1CCCC1C1CCCC1` (configuration not stated), the INHIBITION is 18%.

With `CN1CSC[C@H]1C(=O)N1CCC(CCc2ccccc2)CC1`, the INHIBITION turned out to be -29%.

Take `COCCC(=O)N1CCc2nc(N3CCOCC3)nc(NC(C)C)c2C1`: the INHIBITION came out at 76.5%.

With `CCOc1ccccc1C(N)CC(C)C` (configuration not stated), the INHIBITION was determined as 30.9%.

As for `COc1ccccc1C(=O)N1CCN(C(=O)Cc2ccccn2)CC1`, the INHIBITION turned out to be -36.1%.

On to `O=C(NCc1cccnc1N1CCCC(O)C1)c1ccc2[nH]nnc2c1` (configuration not stated), for which the INHIBITION is reported as 18.6%.

Regarding `CC(=O)c1ccc(C(=O)N2C[C@H]3CC[C@@H](C2)N(Cc2ccccc2)C3)s1`, the INHIBITION was determined as -52.1%.

For `O=C(c1ccoc1)N1CCC2(CCCN(c3ncc(F)cn3)C2)C1` (configuration not stated), the INHIBITION was 53%.

`Cc1ccc(C(=O)NCCS(=O)(=O)N2CCSCC2)n1C`: the INHIBITION turned out to be -28.9%.

On to `Cc1ncccc1NC(=O)C1=NOC2(CCN(Cc3nccs3)C2)C1` (configuration not stated), for which the INHIBITION is listed as 9.1%.

Turning to `O=C(O)[C@H]1C[C@@H](C(=O)NCc2ccncc2)CN(Cc2ccccc2)C1`, the INHIBITION is reported as 17.2%.

Turning to `CN(CCc1ccccc1)Cc1c(C2CCOCC2)[nH]c2ncccc12`, the INHIBITION is on record as 17.125%.

With `Clc1cc(N2CCN(C3CCOCC3)CC2)nc2[nH]ccc12`, the INHIBITION is recorded as 5.91%.

Take `CC1CN(CC2CCCC2)CCN1c1ccc2nncn2n1` (configuration not stated): the INHIBITION is 82.6%.

As to `Cc1nn(C)c(Cl)c1C1CCCN1Cc1nc(C2CC2)no1` (configuration not stated), the INHIBITION is given as 37.4%.

For `O=C(COC[C@@H]1CC[C@H]2[C@H](CCN2Cc2ccco2)O1)N1CCCC1`, the INHIBITION worked out at -54.9%.

On to `CCCN1CCC(NC(=O)c2ccnc(SCC)c2)CC1`, for which the INHIBITION turned out to be 49.7%.

In the case of `CC(C)Oc1ccc(CN2CCC(c3n[nH]c4ncccc34)CC2)cc1`, the INHIBITION is reported as 70.1%.

With `CCNCCC(Cc1ccccc1)c1ccco1` (configuration not stated), the INHIBITION was 31.2%.

On to `O=C(CC1CCCC1)N1CC[C@H]2[C@H]1CCN2c1nncs1`, for which the INHIBITION is 43.8%.

For the molecule `CCOC(=O)N1CC(=O)N(CCc2ccccc2)CC(O)C1` (configuration not stated), the INHIBITION was 28.3%.

`Cc1nc(CN2CC[C@@H]3O[C@@H](C(=O)N4CCOCC4)C[C@@H]32)cs1`: the INHIBITION was 30.9%.

Regarding `O=C(c1ccccn1)N1CCN(c2ccc(-c3cccnc3)nn2)CC1`, the INHIBITION is recorded as 21.6%.

Regarding `CC(C)c1nccc(-c2nccn2CCN(C)S(C)(=O)=O)n1`, the INHIBITION was found to be -21.9%.

For `CCN1CC(C(=O)NC(C)(C)C(=O)OC)CC1=O` (configuration not stated), the INHIBITION came to -10.3%.

Consider `Cc1ccc(-n2cc(CN3CCOCC3)c(-c3cccc(C)c3)n2)cc1`, for which the INHIBITION is reported as 56.1%.

In the case of `CC(=O)c1cccc(NC(=O)c2cnc(N3CCN(C)CC3)nc2C)c1`, the INHIBITION stood at 7.83%.

For the molecule `CCCS(=O)(=O)N1CCOC2(CCCN(c3ccccn3)C2)C1` (configuration not stated), the INHIBITION is given as 11.4%.

For `c1csc(CCC2CCCCN2Cc2noc(C3CC3)n2)c1` (configuration not stated), the INHIBITION is listed as 34.9%.

As for `Cc1ccc(CN2CC[C@@H](NS(C)(=O)=O)[C@@H]2Cc2ccncc2)o1`, the INHIBITION was -7.94%.

For the molecule `c1cc(-c2cncnc2)cc(-c2ccn(CC3CCNC3)n2)c1` (configuration not stated), the INHIBITION was 46.4%.

`Cc1c(C(=O)N[C@@H]2CC[C@@H](N3CCCC3)[C@@H]2O)[nH]c2ccc(F)cc12`: the INHIBITION came to 29.5%.

Regarding `COCC1CN(CC2CC2)Cc2nn(CC3CC3)cc21` (configuration not stated), the INHIBITION is 56.7%.

As for `CN(C)c1ccccc1C(=O)N1CCCC(c2ccc(C(=O)O)cc2)C1` (configuration not stated), the INHIBITION is 18.6%.

In the case of `COc1ccc(NC(=O)CCC(C)C)c(N2CCN(C(C)=O)CC2)n1`, the INHIBITION was 68.8%.

Turning to `Cc1nc(CCNC(=O)C2CCN(C(C)C)CC2)sc1Cl`, the INHIBITION came out at -3.72%.

On to `CN(C)S(=O)(=O)N1CCCC(c2ccncn2)C1` (configuration not stated), for which the INHIBITION is 25.6%.

As to `CCC[C@@H]1CN(Cc2cc3c(cc2OC)OCO3)C[C@H]1C(=O)O`, the INHIBITION was 35.1%.

Consider `CCN(Cc1ccc(OC)c(F)c1)Cc1nc2c(cnn2C)c(=O)[nH]1`, for which the INHIBITION was found to be 11.6%.

Consider `Cc1ccc(CN2CCC3(CC2)CN(C(=O)c2cnccn2)CCO3)o1`, for which the INHIBITION is on record as -14.2%.

Take `Cc1cnccc1CN(C)Cc1c[nH]nc1-c1ccc(F)cc1F`: the INHIBITION is on record as 18.6%.

`Cc1cc(F)ccc1NS(=O)(=O)c1cc2c(c(C(=O)O)c1)OCCO2`: the INHIBITION stood at 25.1%.

Take `Cc1noc(C)c1C(=O)N(C)C(C)c1cccnc1` (configuration not stated): the INHIBITION is 79%.

As to `CC(C)CN1C[C@@H]2C[C@H](C(=O)N3CCCC3)[C@H](C1)O2`, the INHIBITION came out at 31.5%.

Regarding `CCCc1nnc(N2CCN(c3ccccc3Cl)CC2)o1`, the INHIBITION is reported as -15.3%.

On to `CCOC(=O)c1cnn(C2CCN(C(=O)CC3CCCC3)CC2)c1N`, for which the INHIBITION stood at 26.1%.

Consider `Cc1cnccc1CN1CC[C@@](C)(O)[C@H](Oc2cccc(F)c2)C1`, for which the INHIBITION is recorded as 56%.
